High-throughput results as filed in PubChem.
This is a sample that favours compounds with a hit; in the whole collection about 2.5% have one here.
Cruzain inh Det: cruzain (T. cruzi) inhibition with detergent; P25779; purified cruzain, Z-FR-AMC fluorescence, 0.01% Triton; Potency, µM, for inactives: max response, negative = inhibition, most hits filed as inhibitors; 200,000 tested, 0.43% active; AID 1478;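 also: plate controls were neutral wells for no effect and buffer without enzyme for full effect; nearly all actives have a fitted effect of over 40% in size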
Target sequence (P25779 123-467 limits assumed): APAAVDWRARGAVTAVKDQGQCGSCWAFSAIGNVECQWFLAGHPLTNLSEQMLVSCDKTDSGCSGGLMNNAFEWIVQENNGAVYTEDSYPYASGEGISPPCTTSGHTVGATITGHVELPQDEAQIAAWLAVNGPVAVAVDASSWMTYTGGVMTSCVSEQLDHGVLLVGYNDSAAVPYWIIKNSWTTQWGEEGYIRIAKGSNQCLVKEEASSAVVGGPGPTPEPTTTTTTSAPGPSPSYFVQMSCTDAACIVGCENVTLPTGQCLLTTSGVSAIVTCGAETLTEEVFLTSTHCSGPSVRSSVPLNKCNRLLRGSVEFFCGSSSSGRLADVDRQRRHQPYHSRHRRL
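Enzyme 1.5 nM, Z-FR-AMC 2 uM, NaOAc 100 mM pH 5.5, DTT 5 mM, Triton X-100 0.01%; 15 min RT compound preincubation; kinetic ex360/em450, 60 s delta.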
Cruzain inh noDet: cruzain (T. cruzi) inhibition without detergent. P25779. purified cruzain, Z-FR-AMC fluorescence, no detergent. Potency, µM, without a hit: max response, negative = inhibition, usual class: inhibitors. 200,000 tested, 2.3% active. AID 1476;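 also: plate controls were enzyme without inhibitor for no effect and buffer without enzyme for full effect; nearly all actives have a fitted effect of over 40% in size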
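Purified cruzain at 1.5 nM, pre-incubated 15 min with compound at room temperature in 100 mM sodium acetate pH 5.5, 5 mM DTT, 0.00005% Triton X-100. Reaction started with 2 uM Z-FR-AMC; AMC fluorescence increase over 60 s gives rate.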
Active calls of the source: *; ? = inconclusive; ! = repeats disagree. Calls follow the shape of the dose curve; as a rule, active = well fitted curve in the direction sought with a large enough effect; inconclusive = small, poorly fitted or top-dose-only effect, or another doubt; inactive = no such curve, though single readings can be large; an effect the other way counts as inactive or inconclusive. Potency is read from the fitted curve at half-maximal effect.

SMILES	Cruzain inh Det	Cruzain inh noDet
CCCn1cc(S(=O)(=O)c2ccc(OCC)cc2)c(=O)c2cc(C)ccc21	-3%	-5%
CCC(=O)Nc1ccc2c(c1)C(=O)c1ccccc1C2=O	-7%	7%
COc1ccc(NC(=O)Cn2cc(S(=O)(=O)c3ccccc3)c(=O)c3cc(C)ccc32)cc1Cl	-4%	25µM*
COc1ccc(/C=C2\SC(=S)N(CC(=O)Nc3nnc(C)s3)C2=O)cc1	-14%	16µM*
COC(=O)c1c(-c2ccc(C)cc2)csc1NC(=S)NC(=O)c1cc(OC)cc(OC)c1	-4%	4µM*
Cc1nn(C)c(C)c1/C=C1/SC(=S)NC1=O	2%	3%
CCN(CC)c1ccc(/C=C(\C#N)c2nc(-c3cccs3)c(NC(C)=O)s2)cc1	-4%	16µM*
COc1cccc(NC(=O)CCc2c(C)nc3c4cccnc4nn3c2C)c1	-14%	9%
CCOC(=O)C1CCCN(CCCc2ccccc2)C1 (stereo unspecified)	-4%	0%
c1ccc2c(c1)CCN2CCN1CCc2ccccc21	6%	10µM*
Cc1ccc(CNC(=O)c2nnn(CC(=O)Nc3cc(C)ccc3C)c2N)cc1	0%	-12%
CCCn1c(COc2cccc(C)c2)nc2ccccc21	-9%	0%
CCc1ccc(/C=C2\SC(=S)N(CCCC(=O)Nc3ccccn3)C2=O)cc1	0%	-25%
O=C(NCCc1ccccc1)C(=O)N/N=C/c1ccc2c(c1)OCO2	5%	20µM*
Cn1c(CCNC(=O)c2ccc(F)cc2)nc2ccccc21	11µM*	2.5µM*
CCOc1ccc(C2C(C#N)=C(N)N(c3sc4c(c3C#N)CCCC4)C3=C2C(=O)CCC3)cc1 (stereo unspecified)	-3%	-6%
C[N+](C)(C)CCN[N@@+]1(C)CCCc2ccccc21	0%	3%
CC1Cc2ccccc2N1Cc1nc2cc(C(F)(F)F)ccc2c(=O)[nH]1 (stereo unspecified)	1%	25µM*
Cc1cccc(C)c1NC(=O)CN1C(=O)c2cccc3cccc1c23	1%	-20%
Cc1cccc(NC(=O)C(NS(=O)(=O)c2ccc3c(c2)oc(=O)n3C)C(C)C)c1 (stereo unspecified)	1%	-15%
COc1ccc(C(=O)c2c(N)c(-c3nc(-c4ccc(OC)cc4)cs3)c3ccccn23)cc1	-2%	?
COc1ccc(Nc2nc(-c3sc(NC(C)=O)nc3C)cs2)cc1	-3%	5%
Cc1cccc(Cn2cccc2CNS(=O)(=O)c2ccc(C)c(C)c2)c1	-9%	-6%
COc1ccc(CC(=O)Nc2cccc(-c3csc(C)n3)c2)cc1	-7%	-16%
O=C(O)CCC(=O)Nc1ccc(N2CCCCCC2)cc1	3%	-5%
SMILES	Cruzain inh Det	Cruzain inh noDet
C#CCOC(=O)CCCNc1ccc([N+](=O)[O-])cc1[N+](=O)[O-]	-7%	-2%
CC12CCC(C(=O)N(CSC(=S)N/N=C\c3ccccc3)C1=O)C2(C)C (stereo unspecified)	-3%	-1%
NC(=S)N/N=C/c1ccc(-c2cccc([N+](=O)[O-])c2)o1	2.8µM*	3.2µM*
COC(=O)c1c(C)oc2ccc(N(C(=O)c3ccncc3)S(=O)(=O)c3cc(C)c(C)cc3C)cc12	-6%	2%
O=c1[nH]cnc2scc(-c3cccs3)c12	-2%	4%
CC(=O)c1ccc(S(=O)(=O)N2CCn3cccc3C2c2ccccc2F)cc1 (stereo unspecified)	-7%	-4%
Oc1ccc(Nc2nc(-c3cccs3)cs2)cc1	1%	-27%
CCCOc1ccc(-c2nc(SCC(=O)c3ccc(Cl)cc3)n[nH]2)cc1	1%	10µM*
Cc1ccc2nc(NC(=O)C3CCN(S(=O)(=O)c4cc([N+](=O)[O-])ccc4Cl)CC3)sc2c1	-3%	32µM*
Cc1ccc(OCC(=O)Nc2ccc(N3CCCC3)cc2)cc1C	?	2.5µM*
CC1CCc2sc(NC(=S)NC(=O)c3ccccc3)c(C#N)c2C1 (stereo unspecified)	-6%	25µM*
O=C(c1cc2ccccc2[nH]1)N1CCOCC1	0%	0%
O=C(O)Cc1[nH]cnc1C(=O)O	4%	-6%
CCN(CC)CCN1CCn2c3c(c4cc(C)ccc42)CCCC31 (stereo unspecified)	-8%	-4%
O=C1N/C(=C/c2ccc(Br)cc2)C(O)=C1C=NCc1ccccc1	-3%	20µM*
CCCC1=NN2C(=N)/C(=C\c3cc(C)n(-c4cccc(C)c4)c3C)C(=O)N=C2S1	-10%	?
COC(=O)c1c(NC(=O)Cc2ccccc2)sc(C)c1C	-8%	-9%
CC(C)CNS(=O)(=O)c1cc(C(=O)OCC(=O)c2ccc3c(c2)OCCO3)c(Cl)cc1Cl	-2%	?
O=C(c1ccc2nc(-c3ccco3)c(-c3ccco3)nc2c1)N1CCN(c2ccccc2)CC1	?	-2%
O=S(=O)(c1cccc(-c2nnc(SCc3ccc(Cl)cc3)o2)c1)N1CCCCC1	-1%	-23%
CC(C)Br	3%	4%
Cc1ccc(NC(=O)N(Cc2ccc3c(c2)OCO3)Cc2cc3cc4c(cc3[nH]c2=O)OCCO4)cc1	2%	32µM*
CC(C)c1ccc(NC(=O)CSc2nc3c(c(=O)[nH]2)CCC3)cc1	2%	13µM*
CCNc1ccccc1	0%	2%
COc1ccccc1-c1nnc(SCC(=O)c2ccc(Cl)cc2)n1-c1ccccc1	-4%	25µM*
SMILES	Cruzain inh Det	Cruzain inh noDet
Cc1ccccc1NC(=O)c1ccc(N/N=C/c2ccccc2O)c([N+](=O)[O-])c1	0%	10µM*
CC(=O)Oc1cc2c(c(C)c1OC(C)=O)CC=C1[C@]3(C)CC[C@]4(C)CC[C@@](C)(C(=O)O)CC4[C@]3(C)CC[C@]12C (stereo partly specified)	1%	10%
Cc1ccc(-c2cn3c(n2)sc2cc(C(=O)NC4CCCCCC4)ccc23)c(C)c1	-1%	10µM*
COc1cccc(Nc2nnc(SCc3nc4ccccc4s3)s2)c1	-9%	-13%
O=C(CN1CCN(c2ccc(O)cc2)CC1)Nc1cc([N+](=O)[O-])ccc1Cl	-24%	25µM*
Clc1cccc(N/N=C/c2ccc(N3CCOCC3)s2)c1	-14%	32µM*
CC(OC(=O)c1ccccc1Br)C(=O)Nc1nc(-c2cccc([N+](=O)[O-])c2)cs1 (stereo unspecified)	0%	?
Cc1ccc(-c2cc(N)n3nc(-c4ccc(C)cc4)cc3n2)cc1	-1%	?
COc1cccc(Cn2c(=O)cnc3cnc(OCc4ccccc4)nc32)c1	-6%	-13%
CCn1ccc2c(OCC(=O)Nc3ccccc3C(F)(F)F)cccc2c1=O	-3%	-4%
COc1ccc(-c2nn(-c3ccccc3)cc2/C=N/n2cnnc2)cc1OC	-8%	?
